Data taken from PubChem BioAssay (EPA / NIEHS).
Where “and” joins values, the source holds several entries; their conditions need not be identical. Identical values can stand only once. Inconclusive results are not listed. Where a structure was tested more than once in an assay, its records may differ in their call. Calls of active or inactive are those of the source. The calls were made as follows, unless noted: active = hit-call score of the fitted dose curve at least 0.9, where 1 is the maximum; inactive = score below 0.9.

Key:
[1] = target: Nuclear respiratory factor 1 (Homo sapiens) (UniProt Q16656); assay: ATG_NRF1_CIS: Attagene CIS-FACTORIAL HepG2 Assay for human Nuclear Respiratory Factor 1 (NRF1) Orphan Gene (AID 2282987); conditions: HepG2 NRF1 cis-element reporter, Attagene multiplex; actives raise or lower the signal
Nuclear respiratory factor 1 (Homo sapiens), sequence (Q16656 whole entry, looked up): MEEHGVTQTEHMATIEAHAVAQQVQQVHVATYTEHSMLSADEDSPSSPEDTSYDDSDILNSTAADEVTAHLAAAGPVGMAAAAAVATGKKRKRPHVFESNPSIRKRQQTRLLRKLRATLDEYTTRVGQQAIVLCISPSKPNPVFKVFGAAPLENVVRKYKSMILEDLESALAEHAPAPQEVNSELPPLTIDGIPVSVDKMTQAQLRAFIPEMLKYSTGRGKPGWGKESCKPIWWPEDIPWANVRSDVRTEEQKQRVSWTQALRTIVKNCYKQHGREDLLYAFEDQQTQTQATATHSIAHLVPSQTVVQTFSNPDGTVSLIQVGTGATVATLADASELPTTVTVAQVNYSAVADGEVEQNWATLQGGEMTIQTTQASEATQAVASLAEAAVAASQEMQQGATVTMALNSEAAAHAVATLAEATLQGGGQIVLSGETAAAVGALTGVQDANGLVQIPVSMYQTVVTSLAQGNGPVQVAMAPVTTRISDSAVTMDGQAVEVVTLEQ
How it was run: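 Endogenous NRF1-driven reporter transcription measured in transiently transfected human HepG2 liver cells. Readout: reporter mRNA by RT-PCR and capillary electrophoresis with fluorescence detection, 24 h post-dosing. Gain or loss of signal fitted relative to DMSO baseline.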

[2] = target: Myc proto-oncogene protein (Homo sapiens) (UniProt P01106); assay: ATG_Myc_CIS: Attagene CIS-FACTORIAL HepG2 Assay for human Myelocytomatosis (Myc) Proto-Oncogene Transcription Factor (AID 2282990); conditions: HepG2, Attagene cis-reporter transcription factor activity; actives raise or lower the signal
Myc proto-oncogene protein (Homo sapiens), sequence (P01106 whole entry, looked up): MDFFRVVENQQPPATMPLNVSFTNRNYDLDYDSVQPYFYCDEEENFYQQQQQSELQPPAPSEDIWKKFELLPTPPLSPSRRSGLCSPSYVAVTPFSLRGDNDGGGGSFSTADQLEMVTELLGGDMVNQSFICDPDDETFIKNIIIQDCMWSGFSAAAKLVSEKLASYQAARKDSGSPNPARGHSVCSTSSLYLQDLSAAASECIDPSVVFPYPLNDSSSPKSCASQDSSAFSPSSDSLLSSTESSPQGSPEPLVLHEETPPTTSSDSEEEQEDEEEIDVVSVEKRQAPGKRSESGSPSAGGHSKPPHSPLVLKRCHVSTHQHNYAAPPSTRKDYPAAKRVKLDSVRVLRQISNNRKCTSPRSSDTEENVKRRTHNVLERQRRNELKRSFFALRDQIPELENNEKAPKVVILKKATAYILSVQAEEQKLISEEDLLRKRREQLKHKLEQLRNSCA
How it was run: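 HepG2 cells transiently transfected with multiple cis-promoter-driven reporter transcription units, so endogenous TF activity is read. After 24 h compound exposure, reporter mRNA was quantified by RT-PCR, 6-FAM labelling, HpaI digestion and capillary electrophoresis; bidirectional fit versus DMSO.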

[3] = ATG_NF_kB_CIS: Attagene CIS-FACTORIAL HepG2 Assay for human Nuclear Factor Kappa B (NF-kB) (AID 2282991); conditions: HepG2 Attagene cis-factorial NF-kB reporter mRNA; actives raise or lower the signal
How it was run: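 Read-out: reporter transcript levels quantified by RT-PCR plus capillary electrophoresis of 6-FAM-labelled, HpaI-cut fragments. Transfected HepG2 cells, 24 h compound exposure, endogenous NF-kB-driven cis element; gain or loss scored versus DMSO.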

[4] = ATG_NRF2_ARE_CIS: Attagene CIS-FACTORIAL HepG2 Assay for human Nuclear Factor Erythroid 2 Related Factor 2 (NFR2) response to Antioxidant Response Elements (ARE) (AID 2282992); conditions: HepG2 Attagene ARE/NRF2 reporter, transcription factor activity; actives raise or lower the signal
How it was run: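 Readout: reporter mRNA quantified by RT-PCR plus FAM-labelled primer extension, HpaI digestion and capillary electrophoresis, 24 h after dosing transfected HepG2 cells. Gain or loss of signal is fitted bidirectionally against DMSO baseline.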

[5] = target: Cellular tumor antigen p53 (Homo sapiens) (UniProt P04637); assay: ATG_p53_CIS: Attagene CIS-FACTORIAL HepG2 Assay for human p53 Transcription Factor (AID 2282994); conditions: HepG2 p53 cis-element reporter, Attagene mRNA; actives raise or lower the signal
Cellular tumor antigen p53 (Homo sapiens), sequence (P04637 whole entry, looked up): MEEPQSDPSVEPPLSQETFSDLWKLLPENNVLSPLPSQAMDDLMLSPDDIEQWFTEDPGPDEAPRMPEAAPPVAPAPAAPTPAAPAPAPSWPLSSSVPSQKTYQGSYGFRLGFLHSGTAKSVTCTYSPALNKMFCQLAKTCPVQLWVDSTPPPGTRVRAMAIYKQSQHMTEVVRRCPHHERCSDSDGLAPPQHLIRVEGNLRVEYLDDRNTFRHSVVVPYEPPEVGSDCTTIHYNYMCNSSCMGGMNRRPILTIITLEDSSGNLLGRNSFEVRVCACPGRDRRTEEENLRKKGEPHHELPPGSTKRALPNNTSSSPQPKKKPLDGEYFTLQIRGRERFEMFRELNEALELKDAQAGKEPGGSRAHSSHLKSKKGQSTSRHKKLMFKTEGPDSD
How it was run: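 Read-out: reporter mRNA by RT-PCR plus capillary electrophoresis with fluorescence detection. Human HepG2 liver cells carried transfected multi-reporter cis-element constructs, dosed 24 h. Gain or loss of signal fitted bidirectionally against DMSO control.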

[6] = BSK_3C_TissueFactor: BioMAP Diversity Plus: 3C Assay for Tissue Factor Biomarker Activity (AID 2282997); conditions: BioMAP 3C HUVEC, tissue factor biomarker readout; actives raise or lower the signal
How it was run: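 HUVEC, 3C system, 24 h post-dose; Tissue Factor by ELISA; bidirectional fit vs DMSO baseline.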

[7] = BSK_3C_uPAR: BioMAP Diversity Plus: 3C Assay for Urokinase-type plasminogen activator receptor (uPAR) Biomarker Activity (AID 2282998); conditions: BioMAP 3C HUVEC, uPAR biomarker ELISA; actives raise or lower the signal
How it was run: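 Values derive from bidirectional curve fitting relative to DMSO, which served as baseline of activity. uPAR was measured by ELISA in human umbilical vein endothelial primary cultures 24 h after compound addition.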

[8] = BSK_3C_VCAM1: BioMAP Diversity Plus: 3C Assay for Vascular cell adhesion molecule 1 (VCAM1) Biomarker Activity (AID 2282999); conditions: BioMAP 3C HUVEC, VCAM1 ELISA, cytokine-stimulated; actives raise or lower the signal
How it was run: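 Vascular primary endothelium (human umbilical vein) was exposed to chemicals and assayed 24 h later. VCAM-1 levels came from ELISA, with DMSO serving as baseline for bidirectional fitting.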

[9] = BSK_4H_Eotaxin3: BioMAP Diversity Plus: 4H Assay for Eotaxin 3 Biomarker Activity (AID 2283000); conditions: primary human endothelial cells (HUVEC); actives raise or lower the signal;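 as to outcome: CCL26 protein level quantified by ELISA in parallel with SRB cytotoxicity check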
How it was run: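 Readout is Eotaxin-3 (CCL26) level by ELISA in primary human umbilical vein endothelial cells harvested 24 h after chemical exposure; activity fitted in both directions against DMSO control.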

[10] = target: human Peroxisome Proliferator-activated Receptor alpha (PPARa), PPARA (gene 5465) (UniProt Q07869); assay: ATG_PPARa_TRANS: Attagene TRANS-FACTORIAL HepG2 Assay for human Peroxisome Proliferator-activated Receptor alpha (PPARa) (AID 2283001; active = hit-call score of the fitted dose curve at least 0.9, where 1 is the maximum)
human Peroxisome Proliferator-activated Receptor alpha (PPARa), PPARA (gene 5465), sequence (Q07869 whole entry, looked up): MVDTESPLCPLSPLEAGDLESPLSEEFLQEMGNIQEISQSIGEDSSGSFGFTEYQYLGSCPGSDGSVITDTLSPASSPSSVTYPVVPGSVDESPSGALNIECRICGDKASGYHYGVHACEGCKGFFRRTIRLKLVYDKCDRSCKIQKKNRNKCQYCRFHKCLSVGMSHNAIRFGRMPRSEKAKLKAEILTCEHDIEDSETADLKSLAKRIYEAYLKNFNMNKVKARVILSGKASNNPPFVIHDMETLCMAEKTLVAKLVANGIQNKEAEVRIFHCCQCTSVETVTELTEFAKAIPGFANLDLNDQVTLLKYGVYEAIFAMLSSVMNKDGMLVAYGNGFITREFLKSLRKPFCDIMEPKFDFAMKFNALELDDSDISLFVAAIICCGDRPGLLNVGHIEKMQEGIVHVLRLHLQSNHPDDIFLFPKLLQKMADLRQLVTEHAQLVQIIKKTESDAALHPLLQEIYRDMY
How it was run: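 Cells (HepG2) are transfected with multiple reporter transcription units, exposed to chemical for 24 h, then total RNA is reverse-transcribed and amplified. Labelled products are quantified by capillary electrophoresis; induction is referenced to DMSO.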

[11] = target: human Peroxisome Proliferator-activated Receptor delta (PPARd), PPARD (gene 5467) (UniProt Q03181); assay: ATG_PPARd_TRANS: Attagene TRANS-FACTORIAL HepG2 Assay for human Peroxisome Proliferator-activated Receptor delta (PPARd) (AID 2283002; active = hit-call score of the fitted dose curve at least 0.9, where 1 is the maximum)
human Peroxisome Proliferator-activated Receptor delta (PPARd), PPARD (gene 5467), sequence (Q03181 whole entry, looked up, the tested form may be a part): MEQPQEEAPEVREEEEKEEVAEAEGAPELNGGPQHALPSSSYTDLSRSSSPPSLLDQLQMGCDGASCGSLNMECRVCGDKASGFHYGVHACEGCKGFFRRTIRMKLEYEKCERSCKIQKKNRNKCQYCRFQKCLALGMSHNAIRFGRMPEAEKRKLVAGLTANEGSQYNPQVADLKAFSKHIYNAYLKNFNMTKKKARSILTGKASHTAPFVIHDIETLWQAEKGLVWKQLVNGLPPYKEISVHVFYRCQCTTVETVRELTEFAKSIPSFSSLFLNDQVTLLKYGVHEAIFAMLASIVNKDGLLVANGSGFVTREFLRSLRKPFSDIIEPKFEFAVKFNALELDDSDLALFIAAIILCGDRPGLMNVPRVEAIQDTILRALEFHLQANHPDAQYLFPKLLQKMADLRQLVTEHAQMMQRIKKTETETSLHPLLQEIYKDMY
How it was run: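 HepG2 cells transiently transfected with multiplexed GAL4-UAS reporter units and exogenous chimeric NR-Gal4 proteins; 24 h compound exposure. Reporter mRNA measured by RT-PCR, 6-FAM labelling, HpaI digestion and capillary electrophoresis; gain of signal versus DMSO.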

[12] = read-out: Intercellular Adhesion Molecule 1 (ICAM1), ICAM1 (gene 3383); assay: BSK_3C_ICAM1: BioMAP Diversity Plus: 3C Assay for Intercellular Adhesion Molecule 1 (ICAM1) Biomarker Activity (AID 2283003); conditions: primary human endothelial cells (HUVEC); actives raise or lower the signal
How it was run: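 Chemicals are dosed onto primary human umbilical vein endothelium (3C system). After 24 h, ICAM-1 is measured by ELISA, and responses are fitted bidirectionally relative to DMSO.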

[13] = target: human Retinoic Acid Receptor beta (RARb), RARB (gene 5915) (UniProt P10826); assay: ATG_RARb_TRANS: Attagene TRANS-FACTORIAL HepG2 Assay for human Retinoic Acid Receptor beta (AID 2283004; active = hit-call score of the fitted dose curve at least 0.9, where 1 is the maximum)
human Retinoic Acid Receptor beta (RARb), RARB (gene 5915), sequence (P10826 whole entry, looked up, the tested form may be a part): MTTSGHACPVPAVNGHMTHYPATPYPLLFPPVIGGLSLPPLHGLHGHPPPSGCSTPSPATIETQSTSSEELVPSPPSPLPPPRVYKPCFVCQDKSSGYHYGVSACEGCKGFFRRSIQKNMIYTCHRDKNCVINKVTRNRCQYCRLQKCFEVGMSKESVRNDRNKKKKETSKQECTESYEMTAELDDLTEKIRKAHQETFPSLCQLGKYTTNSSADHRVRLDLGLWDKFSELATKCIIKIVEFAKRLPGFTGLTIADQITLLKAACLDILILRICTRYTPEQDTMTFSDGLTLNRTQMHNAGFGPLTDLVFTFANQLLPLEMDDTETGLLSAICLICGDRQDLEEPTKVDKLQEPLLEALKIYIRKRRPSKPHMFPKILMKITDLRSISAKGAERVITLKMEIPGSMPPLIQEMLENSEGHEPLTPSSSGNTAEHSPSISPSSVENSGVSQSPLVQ
How it was run: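 Readout is reporter mRNA induction: RNA reverse-transcribed, PCR-amplified, FAM-labelled, HpaI-cut and resolved by capillary electrophoresis. Transiently transfected HepG2 cells carrying exogenous NR–Gal4 chimeras were dosed for 24 h; activity fitted upward relative to DMSO.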

[14] = BSK_3C_Proliferation: Cell Proliferation Assessment in the BioMAP Diversity Plus: 3C Assay (AID 2283006); conditions: primary human endothelial cells (HUVEC);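 as to AC50: potency may reflect either rise or fall in cell number versus DMSO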
How it was run: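 Cells (human umbilical vein endothelial, sub-confluent) receive test chemical; after 48 h they are fixed in 10% trichloroacetic acid, stained with 0.1% SRB and read at 560 nm. Activity is referenced to DMSO, fitting increases and decreases.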

[15] = target: Peroxisome proliferator-activated receptor gamma (Homo sapiens) (UniProt P37231); assay: ATG_PPARg_TRANS: Attagene TRANS-FACTORIAL HepG2 Assay for human Peroxisome Proliferator-activated Receptor-gamma (PPARg) (AID 2283007; active = hit-call score of the fitted dose curve at least 0.9, where 1 is the maximum)
Peroxisome proliferator-activated receptor gamma (Homo sapiens), sequence (P37231 whole entry, looked up, the tested form may be a part): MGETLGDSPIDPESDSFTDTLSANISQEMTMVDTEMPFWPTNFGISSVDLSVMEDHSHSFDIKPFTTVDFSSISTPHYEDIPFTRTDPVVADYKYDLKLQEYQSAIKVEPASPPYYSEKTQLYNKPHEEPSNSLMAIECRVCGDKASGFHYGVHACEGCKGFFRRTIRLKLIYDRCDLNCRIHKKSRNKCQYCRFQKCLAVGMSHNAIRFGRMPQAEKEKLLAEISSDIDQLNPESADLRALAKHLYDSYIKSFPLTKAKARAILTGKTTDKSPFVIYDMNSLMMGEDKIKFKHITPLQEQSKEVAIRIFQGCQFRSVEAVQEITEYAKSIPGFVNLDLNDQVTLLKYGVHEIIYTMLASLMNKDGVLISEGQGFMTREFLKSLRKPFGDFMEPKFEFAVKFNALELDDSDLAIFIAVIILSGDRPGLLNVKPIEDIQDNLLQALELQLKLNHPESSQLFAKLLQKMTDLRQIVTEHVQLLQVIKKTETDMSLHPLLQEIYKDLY
How it was run: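 Read-out: reporter mRNA induction, detected by fluorescence after RT-PCR and capillary electrophoresis. Transiently transfected human HepG2 liver cells carrying a chimeric NR-Gal4 construct were dosed for 24 h; activity was fitted upward relative to DMSO.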

[16] = target: Nuclear receptor subfamily 1 group I member 2 (Homo sapiens) (UniProt O75469); assay: ATG_PXR_TRANS: Attagene TRANS-FACTORIAL HepG2 Assay for human Pregnane X Receptor (PXR) (AID 2283008; active = hit-call score of the fitted dose curve at least 0.9, where 1 is the maximum)
Nuclear receptor subfamily 1 group I member 2 (Homo sapiens), sequence (O75469 whole entry, looked up, the tested form may be a part): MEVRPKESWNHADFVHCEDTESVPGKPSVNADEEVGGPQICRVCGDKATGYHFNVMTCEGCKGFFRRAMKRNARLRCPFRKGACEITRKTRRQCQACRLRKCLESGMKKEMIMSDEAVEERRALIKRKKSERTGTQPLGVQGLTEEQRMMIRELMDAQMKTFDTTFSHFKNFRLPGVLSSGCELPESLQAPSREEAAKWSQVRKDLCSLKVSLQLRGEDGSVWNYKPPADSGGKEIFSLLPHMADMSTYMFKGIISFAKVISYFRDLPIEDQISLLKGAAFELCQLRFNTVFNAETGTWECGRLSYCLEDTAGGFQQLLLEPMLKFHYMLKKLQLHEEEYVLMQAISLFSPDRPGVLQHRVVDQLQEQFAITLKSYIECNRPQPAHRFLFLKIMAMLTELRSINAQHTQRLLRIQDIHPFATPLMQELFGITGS
How it was run: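 Trans-factorial format: exogenous NR-Gal4 fusion activity, not endogenous factor, in transfected human HepG2 liver cells. After 24 h dosing, RNA isolated, reverse-transcribed, amplified and resolved by capillary electrophoresis; induction scored versus DMSO.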

[17] = ATG_Oct_MLP_CIS: Attagene CIS-FACTORIAL HepG2 Assay for human Octamer-Binding Transcription Factor (Oct) (AID 2282993); conditions: HepG2 Attagene cis-factorial Oct reporter, mRNA; actives raise or lower the signal
How it was run: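 After 24 h compound exposure, transfected HepG2 cells were lysed for total RNA; reporter-specific cDNA was PCR-amplified, fluorescently labelled and sized by capillary electrophoresis. Bidirectional curve fitting used DMSO as baseline.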

[18] = ATG_NFI_CIS: Attagene CIS-FACTORIAL HepG2 Assay for human Nuclear Factor I (NFI) (AID 2282989); conditions: HepG2 cis-regulatory reporter, NFI response element transcription; actives raise or lower the signal
How it was run: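 Multiplexed cis-reporter system in human HepG2 cells reports native TF activity as reporter mRNA induction 24 h post-dose. Fragments labelled with 6-FAM, HpaI-digested and resolved by capillary electrophoresis; activity fitted both directions versus DMSO.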

[19] = target: Retinoic acid receptor alpha (Homo sapiens) (UniProt P10276); assay: ATG_RARa_TRANS: Attagene TRANS-FACTORIAL HepG2 Assay for human Retinoic Acid Receptor alpha (RARa) (AID 2283005; active = hit-call score of the fitted dose curve at least 0.9, where 1 is the maximum)
Retinoic acid receptor alpha (Homo sapiens), sequence (P10276 whole entry, looked up, the tested form may be a part): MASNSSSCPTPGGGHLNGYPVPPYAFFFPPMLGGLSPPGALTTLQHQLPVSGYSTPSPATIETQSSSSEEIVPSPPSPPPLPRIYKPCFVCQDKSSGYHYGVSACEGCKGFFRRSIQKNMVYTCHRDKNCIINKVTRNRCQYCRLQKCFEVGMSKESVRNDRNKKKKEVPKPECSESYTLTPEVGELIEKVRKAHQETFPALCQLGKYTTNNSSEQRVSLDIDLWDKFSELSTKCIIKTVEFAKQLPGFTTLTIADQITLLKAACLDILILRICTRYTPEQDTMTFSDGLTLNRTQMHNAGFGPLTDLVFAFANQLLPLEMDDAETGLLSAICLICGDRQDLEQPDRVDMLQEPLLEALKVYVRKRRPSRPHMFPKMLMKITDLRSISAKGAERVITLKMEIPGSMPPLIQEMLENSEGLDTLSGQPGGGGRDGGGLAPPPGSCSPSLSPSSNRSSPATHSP
How it was run: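 HepG2 cells transiently transfected with multiple reporter units expressing chimeric RARα-GAL4 fusion, with GAL4-UAS-driven reporters. After 24 h compound exposure, reporter mRNA induction quantified by RT-PCR and capillary electrophoresis with fluorescent labeling; gain-of-signal fitted relative to DMSO control.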

[20] = target: human Retinoic Acid Receptor gamma (RARg), RARG (gene 5916) (UniProt P13631); assay: ATG_RARg_TRANS: Attagene TRANS-FACTORIAL HepG2 Assay for human Retinoic Acid Receptor gamma (RARg) (AID 2283009; active = hit-call score of the fitted dose curve at least 0.9, where 1 is the maximum)
human Retinoic Acid Receptor gamma (RARg), RARG (gene 5916), sequence (P13631 whole entry, looked up, the tested form may be a part): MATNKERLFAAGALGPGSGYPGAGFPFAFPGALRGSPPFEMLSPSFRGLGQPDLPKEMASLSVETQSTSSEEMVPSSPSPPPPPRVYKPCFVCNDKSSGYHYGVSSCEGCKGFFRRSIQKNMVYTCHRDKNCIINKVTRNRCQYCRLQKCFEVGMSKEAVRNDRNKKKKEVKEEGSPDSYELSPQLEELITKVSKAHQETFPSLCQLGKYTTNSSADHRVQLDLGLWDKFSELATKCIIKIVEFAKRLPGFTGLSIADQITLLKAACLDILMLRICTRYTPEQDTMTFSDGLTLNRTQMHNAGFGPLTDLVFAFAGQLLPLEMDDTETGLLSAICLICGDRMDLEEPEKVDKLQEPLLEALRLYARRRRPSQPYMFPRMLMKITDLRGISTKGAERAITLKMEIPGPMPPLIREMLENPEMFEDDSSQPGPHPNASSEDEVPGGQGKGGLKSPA
How it was run: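 TRANS format measured activity of exogenous NR-GAL4 fusion (RARg) in transfected HepG2 liver cells after 24 h dosing. Induced reporter RNA was detected by RT-PCR/capillary electrophoresis fluorescence, analysed in the positive direction against DMSO.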

C=CC(=O)OCC(F)(F)C(F)(F)C(F)(F)C(F)(F)COC(=O)C=C
outcome [1]: inactive | AC50 [2]: 65.2 µM (active) | AC50 [3]: 38.4 µM (active) | AC50 [4]: 12.8 µM (active) | AC50 [5]: 79.4 µM (active) | AC50 [6]: 24.9 µM (active) and 35.5 µM (active) | AC50 [7]: 22.9 µM (active) and 28.2 µM (active) | AC50 [8]: 26.7 µM (active) and 21.6 µM (active) | AC50 [9]: 20 µM (active) and 18 µM (active) | outcome [10]: inactive | outcome [11]: inactive | AC50 [12]: 47.1 µM (active) and 48.3 µM (active) | outcome [13]: inactive | AC50 [14]: 9.61 µM (active) and 8.46 µM (active) | AC50 [15]: 37.8 µM (active) | outcome [16]: inactive

FC(F)(F)C(F)(F)C(F)(F)C(F)(F)C(F)(F)C(F)(F)C(F)(F)C(F)(F)CCS
outcome [1]: inactive | outcome [2]: inactive | outcome [3]: inactive | outcome [4]: inactive | outcome [17]: inactive | outcome [6]: inactive | outcome [7]: inactive | outcome [8]: inactive | outcome [9]: inactive | outcome [10]: inactive | outcome [12]: inactive | outcome [14]: inactive

CCCCCC=O
outcome [2]: inactive | outcome [4]: inactive | outcome [10]: inactive | outcome [11]: inactive | outcome [15]: inactive

O=C(C=Cc1ccccc1)OCC=Cc1ccccc1
outcome [18]: inactive | outcome [2]: inactive | AC50 [4]: 2.64 µM (active) | outcome [5]: inactive | outcome [10]: inactive | outcome [11]: inactive | AC50 [15]: 0.641 µM (active) | AC50 [16]: 23.9 µM (active)

Cc1ccc(S(=O)(=O)NCl)cc1
outcome [18]: inactive | outcome [2]: inactive | outcome [4]: inactive | outcome [17]: inactive | outcome [10]: inactive | outcome [11]: inactive | outcome [15]: inactive | outcome [16]: inactive

C=C(C)C(=O)OCCC(F)(F)C(F)(F)C(F)(F)C(F)(F)C(F)(C(F)(F)F)C(F)(F)F
outcome [2]: inactive | outcome [3]: inactive | outcome [4]: inactive | outcome [5]: inactive | outcome [6]: inactive | outcome [7]: inactive | outcome [8]: inactive | outcome [9]: inactive | outcome [11]: inactive | outcome [12]: inactive | outcome [19]: inactive | outcome [14]: inactive | outcome [15]: inactive | outcome [16]: inactive

O=S(=O)(O)c1ccc2ccccc2c1
outcome [2]: inactive | outcome [3]: inactive | outcome [4]: inactive | outcome [17]: inactive | outcome [10]: inactive | outcome [11]: inactive | outcome [15]: inactive | AC50 [16]: 21 µM (active) | outcome [16]: inactive

OCC(F)(F)C(F)(F)C(F)(F)F
outcome [2]: inactive | outcome [3]: inactive | outcome [4]: inactive | outcome [17]: inactive | outcome [6]: inactive | outcome [7]: inactive | outcome [8]: inactive | outcome [9]: inactive | outcome [10]: inactive | outcome [11]: inactive | outcome [12]: inactive | outcome [13]: inactive | outcome [19]: inactive | outcome [14]: inactive | outcome [15]: inactive | outcome [16]: inactive | outcome [20]: inactive

CCCCCCC(C)OC(=O)CCCCC(=O)OC(C)CCCCCC (centres undefined)
outcome [2]: inactive | outcome [3]: inactive | outcome [4]: inactive | outcome [17]: inactive | outcome [5]: inactive | outcome [6]: inactive | outcome [7]: inactive | outcome [8]: inactive | outcome [9]: inactive | outcome [10]: inactive | outcome [11]: inactive | outcome [12]: inactive | outcome [14]: inactive | outcome [15]: inactive | outcome [16]: inactive
